Data from article PMC7862700, “An all-to-all approach to the identification of sequence-specific readers for epigenetic DNA modifications on cytosine”.

Experiments:
Test in all cases: DAPPL (digital affinity profiling via proximity ligation, sequencing); 10 mM Tris-HCl pH 7.5, 50 mM NaCl, 1 mM DTT, 4% glycerol, room temperature, 30 min; GST-TFs on glutathione beads, 16-mer random dsDNA library, 0.1% formaldehyde crosslink after washing; high values mean tight binding
FLI1 = target: T1, FLI1 (Homo sapiens, UniProt Q01543 1-452); settings: protein: recombinant; tags: N-terminal GST; dsDNA, one strand shown
T1 sequence: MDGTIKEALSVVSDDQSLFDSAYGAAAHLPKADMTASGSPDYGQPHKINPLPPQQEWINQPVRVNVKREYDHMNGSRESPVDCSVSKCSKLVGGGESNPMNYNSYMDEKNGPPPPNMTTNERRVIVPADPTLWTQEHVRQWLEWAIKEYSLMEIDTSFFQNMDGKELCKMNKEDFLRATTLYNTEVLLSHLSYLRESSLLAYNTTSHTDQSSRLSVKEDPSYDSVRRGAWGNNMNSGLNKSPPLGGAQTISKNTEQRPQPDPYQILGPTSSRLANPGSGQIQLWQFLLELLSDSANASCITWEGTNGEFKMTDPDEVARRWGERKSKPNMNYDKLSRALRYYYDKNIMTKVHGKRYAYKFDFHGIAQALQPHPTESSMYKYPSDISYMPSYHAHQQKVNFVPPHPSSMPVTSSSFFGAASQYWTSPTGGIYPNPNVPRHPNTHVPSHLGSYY
Procedure, shortened: (§1)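 Human transcription factors fused to GST were expressed in yeast, captured on glutathione beads, given DNA barcodes and pooled with a GST-only negative control. Pools were incubated with 200 nmole of a 16-mer random double-stranded DNA library in Tris/NaCl/DTT/glycerol buffer at room temperature for 30 min. They were then washed, crosslinked with 0.1% formaldehyde, proximity-ligated (BsaI/T4 ligase, 1 h, 37 °C), PCR-amplified and sequenced on an Illumina NextSeq500. Binding signal is each 6-mer's read frequency for a factor divided by its frequency for the GST control.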

ELK1 = target: T2, ELK1 (Homo sapiens, UniProt P19419 1-428); settings: protein: recombinant; tags: N-terminal GST; dsDNA, one strand shown
T2 sequence: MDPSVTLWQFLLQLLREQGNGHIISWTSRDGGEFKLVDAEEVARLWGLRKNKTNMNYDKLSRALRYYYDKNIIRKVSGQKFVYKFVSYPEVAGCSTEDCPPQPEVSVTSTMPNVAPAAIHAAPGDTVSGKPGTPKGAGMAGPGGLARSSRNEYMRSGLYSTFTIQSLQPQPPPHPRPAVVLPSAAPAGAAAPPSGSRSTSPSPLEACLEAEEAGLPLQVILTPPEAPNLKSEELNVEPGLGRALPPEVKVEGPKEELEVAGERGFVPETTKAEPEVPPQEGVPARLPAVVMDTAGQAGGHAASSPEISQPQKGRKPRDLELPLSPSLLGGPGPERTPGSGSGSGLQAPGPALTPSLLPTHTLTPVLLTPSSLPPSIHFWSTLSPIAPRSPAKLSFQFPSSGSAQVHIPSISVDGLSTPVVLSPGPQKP
Procedure, shortened: as §1

GABPA = target: T3, GABPA (Homo sapiens, UniProt Q06546 1-454); settings: protein: recombinant; tags: N-terminal GST; dsDNA, one strand shown
T3 sequence: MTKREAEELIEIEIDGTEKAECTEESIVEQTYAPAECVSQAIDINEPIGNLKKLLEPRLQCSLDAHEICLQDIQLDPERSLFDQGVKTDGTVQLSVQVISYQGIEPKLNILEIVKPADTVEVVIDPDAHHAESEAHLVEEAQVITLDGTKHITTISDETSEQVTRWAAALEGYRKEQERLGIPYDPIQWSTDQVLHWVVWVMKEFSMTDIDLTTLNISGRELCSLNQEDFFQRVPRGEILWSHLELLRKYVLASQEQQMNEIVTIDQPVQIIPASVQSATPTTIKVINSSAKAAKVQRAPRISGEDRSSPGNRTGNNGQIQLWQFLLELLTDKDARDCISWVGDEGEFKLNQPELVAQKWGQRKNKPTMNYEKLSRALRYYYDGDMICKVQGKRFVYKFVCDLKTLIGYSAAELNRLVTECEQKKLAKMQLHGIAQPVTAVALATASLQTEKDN
Procedure, shortened: as §1

ERG = target: T4, ERG (Homo sapiens, UniProt P11308 1-479); settings: protein: recombinant; tags: N-terminal GST; dsDNA, one strand shown
T4 sequence: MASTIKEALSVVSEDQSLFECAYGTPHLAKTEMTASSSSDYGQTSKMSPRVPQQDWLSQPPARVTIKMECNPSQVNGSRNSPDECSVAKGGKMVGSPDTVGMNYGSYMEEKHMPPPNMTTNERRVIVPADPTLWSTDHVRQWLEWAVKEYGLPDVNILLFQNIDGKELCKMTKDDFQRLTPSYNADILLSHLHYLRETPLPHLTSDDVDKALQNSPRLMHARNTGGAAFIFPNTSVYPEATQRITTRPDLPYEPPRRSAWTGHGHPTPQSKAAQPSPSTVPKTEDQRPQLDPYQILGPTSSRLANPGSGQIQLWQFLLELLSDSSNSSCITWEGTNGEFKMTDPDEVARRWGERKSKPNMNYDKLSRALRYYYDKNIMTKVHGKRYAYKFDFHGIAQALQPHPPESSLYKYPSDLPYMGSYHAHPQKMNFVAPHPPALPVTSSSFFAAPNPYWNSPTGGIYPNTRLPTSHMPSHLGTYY
Procedure, shortened: as §1

ELF1 = ELF1 (Homo sapiens, UniProt P32519 1-619); settings: protein: recombinant; tags: N-terminal GST; dsDNA, one strand shown
Sequence of ELF1 (P32519 whole entry): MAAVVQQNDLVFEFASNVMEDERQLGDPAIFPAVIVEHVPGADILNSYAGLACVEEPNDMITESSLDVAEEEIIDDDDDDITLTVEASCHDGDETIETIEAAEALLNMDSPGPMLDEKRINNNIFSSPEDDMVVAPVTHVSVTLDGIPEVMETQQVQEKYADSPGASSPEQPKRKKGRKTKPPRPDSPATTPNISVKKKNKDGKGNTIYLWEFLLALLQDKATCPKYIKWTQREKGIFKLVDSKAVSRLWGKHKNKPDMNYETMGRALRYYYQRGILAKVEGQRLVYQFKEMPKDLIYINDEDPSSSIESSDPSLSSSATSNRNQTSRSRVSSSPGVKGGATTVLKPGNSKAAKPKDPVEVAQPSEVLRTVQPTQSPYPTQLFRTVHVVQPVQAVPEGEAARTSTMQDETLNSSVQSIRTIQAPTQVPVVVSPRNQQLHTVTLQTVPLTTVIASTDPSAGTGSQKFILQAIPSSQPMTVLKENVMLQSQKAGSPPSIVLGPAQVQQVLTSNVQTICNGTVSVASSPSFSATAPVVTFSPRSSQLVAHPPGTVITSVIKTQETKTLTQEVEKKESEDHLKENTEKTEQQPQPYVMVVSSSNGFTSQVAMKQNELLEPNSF
Procedure, shortened: as §1

EHF = target: T5, EHF (Homo sapiens, UniProt Q9NZC4 1-300); settings: protein: recombinant; tags: N-terminal GST; dsDNA, one strand shown
T5 sequence: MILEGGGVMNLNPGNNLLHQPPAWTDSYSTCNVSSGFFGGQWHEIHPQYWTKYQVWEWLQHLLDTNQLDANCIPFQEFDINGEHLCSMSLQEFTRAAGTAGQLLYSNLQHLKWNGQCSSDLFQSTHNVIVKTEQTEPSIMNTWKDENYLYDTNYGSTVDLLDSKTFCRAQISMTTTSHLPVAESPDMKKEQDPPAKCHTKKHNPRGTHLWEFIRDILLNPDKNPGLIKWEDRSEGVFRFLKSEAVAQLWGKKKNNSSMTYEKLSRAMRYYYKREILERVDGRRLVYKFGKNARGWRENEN
Procedure, shortened: as §1

SPI1 = SPI1 (Homo sapiens, UniProt P17947 1-270); settings: protein: recombinant; tags: N-terminal GST; dsDNA, one strand shown
Procedure, shortened: as §1

SPIB = SPIB (Homo sapiens, UniProt Q01892 1-262); settings: protein: recombinant; tags: N-terminal GST; dsDNA, one strand shown
Sequence of SPIB (Q01892 whole entry): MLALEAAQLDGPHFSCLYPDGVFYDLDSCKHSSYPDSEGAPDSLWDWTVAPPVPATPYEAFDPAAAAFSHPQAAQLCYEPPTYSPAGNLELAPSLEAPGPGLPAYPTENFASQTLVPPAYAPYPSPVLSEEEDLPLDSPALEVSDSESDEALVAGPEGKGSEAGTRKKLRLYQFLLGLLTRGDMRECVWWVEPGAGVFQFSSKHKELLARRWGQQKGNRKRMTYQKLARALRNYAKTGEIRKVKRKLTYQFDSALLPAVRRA
Procedure, shortened: as §1

ELK3 = target: T6, ELK3 (Homo sapiens, UniProt P41970 1-407); settings: protein: recombinant; tags: N-terminal GST; dsDNA, one strand shown
T6 sequence: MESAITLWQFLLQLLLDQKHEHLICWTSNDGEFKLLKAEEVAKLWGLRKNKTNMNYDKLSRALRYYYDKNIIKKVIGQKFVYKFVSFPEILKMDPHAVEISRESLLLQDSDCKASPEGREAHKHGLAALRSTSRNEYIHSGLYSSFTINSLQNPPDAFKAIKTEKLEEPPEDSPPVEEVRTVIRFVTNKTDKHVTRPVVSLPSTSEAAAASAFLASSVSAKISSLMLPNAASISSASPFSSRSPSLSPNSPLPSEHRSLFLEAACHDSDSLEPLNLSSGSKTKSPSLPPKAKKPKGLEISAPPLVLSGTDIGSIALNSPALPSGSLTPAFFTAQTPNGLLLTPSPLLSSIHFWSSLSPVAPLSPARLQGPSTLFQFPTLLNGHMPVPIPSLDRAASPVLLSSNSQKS
Procedure, shortened: as §1

FEV = target: T7, FEV (Homo sapiens, UniProt Q99581 1-238); settings: protein: recombinant; tags: N-terminal GST; dsDNA, one strand shown
T7 sequence: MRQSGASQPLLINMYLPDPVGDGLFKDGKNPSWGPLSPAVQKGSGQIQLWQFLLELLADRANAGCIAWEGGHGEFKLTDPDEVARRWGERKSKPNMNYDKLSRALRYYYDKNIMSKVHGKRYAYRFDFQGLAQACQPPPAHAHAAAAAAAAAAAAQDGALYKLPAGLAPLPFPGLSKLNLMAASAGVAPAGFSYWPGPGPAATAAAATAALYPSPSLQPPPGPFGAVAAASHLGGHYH
Procedure, shortened: as §1

ETV5 = ETV5 (Homo sapiens, UniProt P41161 1-510); settings: protein: recombinant; tags: N-terminal GST; dsDNA, one strand shown
Sequence of ETV5 (P41161 whole entry): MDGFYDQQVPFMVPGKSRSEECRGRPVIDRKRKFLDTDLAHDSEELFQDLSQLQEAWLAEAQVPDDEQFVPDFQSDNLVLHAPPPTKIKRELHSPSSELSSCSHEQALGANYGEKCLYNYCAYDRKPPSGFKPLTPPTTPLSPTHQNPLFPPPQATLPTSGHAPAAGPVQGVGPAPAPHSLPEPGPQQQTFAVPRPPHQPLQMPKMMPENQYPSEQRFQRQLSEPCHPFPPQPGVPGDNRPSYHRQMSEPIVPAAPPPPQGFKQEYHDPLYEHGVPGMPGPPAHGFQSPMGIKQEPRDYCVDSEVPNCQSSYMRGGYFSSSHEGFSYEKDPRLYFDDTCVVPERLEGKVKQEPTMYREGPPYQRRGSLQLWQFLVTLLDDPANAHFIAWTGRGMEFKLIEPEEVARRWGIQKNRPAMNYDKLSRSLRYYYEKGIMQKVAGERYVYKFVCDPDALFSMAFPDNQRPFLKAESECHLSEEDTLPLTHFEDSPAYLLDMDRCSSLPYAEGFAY
Procedure, shortened: as §1

HSF1 = HSF1 (Homo sapiens, UniProt Q00613 1-529); settings: protein: recombinant; tags: N-terminal GST; chain copies: 3; dsDNA, one strand shown
Sequence of HSF1 (Q00613 whole entry): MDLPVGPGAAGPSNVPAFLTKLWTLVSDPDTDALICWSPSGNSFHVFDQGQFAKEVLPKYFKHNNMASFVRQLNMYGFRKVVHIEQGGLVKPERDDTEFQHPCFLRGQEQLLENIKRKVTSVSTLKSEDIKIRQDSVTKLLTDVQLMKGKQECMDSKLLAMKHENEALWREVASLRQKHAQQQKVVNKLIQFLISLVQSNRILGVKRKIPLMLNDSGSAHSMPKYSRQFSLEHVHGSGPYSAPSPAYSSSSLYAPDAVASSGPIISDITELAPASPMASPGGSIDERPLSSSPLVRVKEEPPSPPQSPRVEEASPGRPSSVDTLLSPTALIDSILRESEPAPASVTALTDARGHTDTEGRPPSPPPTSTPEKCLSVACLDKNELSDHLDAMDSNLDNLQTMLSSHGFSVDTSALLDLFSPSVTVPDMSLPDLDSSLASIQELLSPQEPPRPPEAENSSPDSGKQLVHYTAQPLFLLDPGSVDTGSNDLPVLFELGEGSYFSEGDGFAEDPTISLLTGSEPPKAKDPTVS
Procedure, shortened: as §1

SPIC = target: T8, SPIC (Homo sapiens, UniProt Q8N5J4 1-248); settings: protein: recombinant; tags: N-terminal GST; dsDNA, one strand shown
T8 sequence: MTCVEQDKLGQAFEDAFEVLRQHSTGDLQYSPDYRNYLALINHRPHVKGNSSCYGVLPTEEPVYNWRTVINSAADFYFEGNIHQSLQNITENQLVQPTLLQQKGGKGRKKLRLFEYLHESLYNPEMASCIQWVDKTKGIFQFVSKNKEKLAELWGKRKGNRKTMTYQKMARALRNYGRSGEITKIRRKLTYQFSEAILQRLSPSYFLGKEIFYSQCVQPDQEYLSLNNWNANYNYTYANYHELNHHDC
Procedure, shortened: as §1

ELF4 = ELF4 (Homo sapiens, UniProt Q99607 1-663); settings: protein: recombinant; tags: N-terminal GST; dsDNA, one strand shown
Sequence of ELF4 (Q99607 whole entry): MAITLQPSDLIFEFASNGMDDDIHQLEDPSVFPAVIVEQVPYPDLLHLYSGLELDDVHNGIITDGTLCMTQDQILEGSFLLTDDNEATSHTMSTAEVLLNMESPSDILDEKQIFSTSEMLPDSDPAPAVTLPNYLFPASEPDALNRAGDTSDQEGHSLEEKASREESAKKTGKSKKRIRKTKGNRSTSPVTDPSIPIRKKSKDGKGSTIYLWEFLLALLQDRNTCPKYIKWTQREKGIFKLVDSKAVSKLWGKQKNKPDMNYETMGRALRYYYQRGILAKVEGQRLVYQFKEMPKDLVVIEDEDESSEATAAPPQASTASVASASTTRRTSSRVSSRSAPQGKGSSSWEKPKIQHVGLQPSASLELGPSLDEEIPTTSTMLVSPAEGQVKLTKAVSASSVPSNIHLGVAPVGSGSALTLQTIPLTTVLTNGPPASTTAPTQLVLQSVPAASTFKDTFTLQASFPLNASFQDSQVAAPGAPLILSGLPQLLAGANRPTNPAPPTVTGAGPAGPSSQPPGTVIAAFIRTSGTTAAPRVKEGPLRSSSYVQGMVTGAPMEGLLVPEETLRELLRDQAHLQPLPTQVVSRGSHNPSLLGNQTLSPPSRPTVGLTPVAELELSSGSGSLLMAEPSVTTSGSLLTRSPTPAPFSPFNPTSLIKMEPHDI
Procedure, shortened: as §1

ELK4 = target: T9, ELK4 (Homo sapiens, UniProt P28324-2 1-405); settings: protein: recombinant; tags: N-terminal GST; dsDNA, one strand shown
T9 sequence: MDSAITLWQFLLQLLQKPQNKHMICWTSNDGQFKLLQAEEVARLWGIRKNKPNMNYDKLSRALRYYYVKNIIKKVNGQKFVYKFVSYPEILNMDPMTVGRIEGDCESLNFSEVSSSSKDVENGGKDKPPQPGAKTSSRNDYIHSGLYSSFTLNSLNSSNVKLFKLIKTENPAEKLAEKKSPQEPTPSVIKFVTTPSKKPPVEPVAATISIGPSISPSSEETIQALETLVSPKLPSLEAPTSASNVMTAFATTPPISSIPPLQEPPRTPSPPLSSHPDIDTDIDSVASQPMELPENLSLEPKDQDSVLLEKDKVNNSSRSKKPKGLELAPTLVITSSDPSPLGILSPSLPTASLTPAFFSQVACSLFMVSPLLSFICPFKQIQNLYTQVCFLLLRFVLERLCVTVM
Procedure, shortened: as §1

ETV2 = target: T10, ETV2 (Homo sapiens, UniProt O00321 1-342); settings: protein: recombinant; tags: N-terminal GST; dsDNA, one strand shown
T10 sequence: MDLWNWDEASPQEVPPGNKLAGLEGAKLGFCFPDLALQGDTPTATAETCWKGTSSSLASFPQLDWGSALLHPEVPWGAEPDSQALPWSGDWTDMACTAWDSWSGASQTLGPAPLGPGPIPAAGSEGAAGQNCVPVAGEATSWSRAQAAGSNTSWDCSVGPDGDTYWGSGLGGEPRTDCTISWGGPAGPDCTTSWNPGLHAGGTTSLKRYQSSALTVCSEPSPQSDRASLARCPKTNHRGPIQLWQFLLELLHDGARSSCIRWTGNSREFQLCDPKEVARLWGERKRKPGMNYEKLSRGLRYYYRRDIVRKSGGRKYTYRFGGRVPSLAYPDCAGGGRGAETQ
Procedure, shortened: as §1

ELF3 = target: T11, ELF3 (Homo sapiens, UniProt P78545 1-371); settings: protein: recombinant; tags: N-terminal GST; dsDNA, one strand shown
T11 sequence: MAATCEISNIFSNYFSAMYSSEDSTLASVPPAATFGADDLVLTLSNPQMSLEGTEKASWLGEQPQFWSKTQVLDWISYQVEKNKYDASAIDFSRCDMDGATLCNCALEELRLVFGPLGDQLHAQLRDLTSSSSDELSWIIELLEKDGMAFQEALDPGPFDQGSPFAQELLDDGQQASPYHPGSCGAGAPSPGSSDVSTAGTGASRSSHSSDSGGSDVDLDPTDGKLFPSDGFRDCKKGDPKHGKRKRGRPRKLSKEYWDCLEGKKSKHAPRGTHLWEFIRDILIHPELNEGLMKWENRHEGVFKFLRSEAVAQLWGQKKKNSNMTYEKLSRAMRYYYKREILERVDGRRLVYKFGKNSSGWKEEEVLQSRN
Procedure, shortened: as §1

CRX = CRX (Homo sapiens, UniProt O43186 1-299); settings: protein: recombinant; tags: N-terminal GST; dsDNA, one strand shown
Sequence of CRX (O43186 whole entry): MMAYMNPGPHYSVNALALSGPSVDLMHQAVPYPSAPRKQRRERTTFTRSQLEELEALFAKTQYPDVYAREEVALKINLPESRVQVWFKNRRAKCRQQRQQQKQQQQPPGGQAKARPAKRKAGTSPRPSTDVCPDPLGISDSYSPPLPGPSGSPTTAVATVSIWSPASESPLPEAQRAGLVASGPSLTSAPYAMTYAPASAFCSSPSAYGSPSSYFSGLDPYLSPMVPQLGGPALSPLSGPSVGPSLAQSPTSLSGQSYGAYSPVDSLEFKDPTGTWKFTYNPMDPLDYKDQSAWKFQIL
Procedure, shortened: as §1

ETV1 = ETV1 (Homo sapiens, UniProt P50549 1-477); settings: protein: recombinant; tags: N-terminal GST; dsDNA, one strand shown
Sequence of ETV1 (P50549 whole entry): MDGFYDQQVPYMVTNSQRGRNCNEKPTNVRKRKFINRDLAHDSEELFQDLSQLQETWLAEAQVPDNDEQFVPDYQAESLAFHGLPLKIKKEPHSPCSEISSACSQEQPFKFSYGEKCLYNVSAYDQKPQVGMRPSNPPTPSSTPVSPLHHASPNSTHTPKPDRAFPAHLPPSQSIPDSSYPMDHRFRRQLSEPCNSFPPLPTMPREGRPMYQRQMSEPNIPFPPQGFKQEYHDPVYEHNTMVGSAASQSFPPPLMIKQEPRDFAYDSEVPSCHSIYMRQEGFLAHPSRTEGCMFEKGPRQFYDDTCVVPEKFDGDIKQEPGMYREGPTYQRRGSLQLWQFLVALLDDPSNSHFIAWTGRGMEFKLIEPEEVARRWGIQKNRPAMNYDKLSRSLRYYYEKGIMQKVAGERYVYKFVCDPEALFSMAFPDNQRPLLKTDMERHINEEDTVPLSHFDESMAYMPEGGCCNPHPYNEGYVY
Procedure, shortened: as §1

Question: TTAACA was tested. Which binding signal (FLI1) did it give?
Answer: 1.18 fold enrichment (6-mer frequency, TF over GST control)

Question: What about the binding signal (ELK1) of the same sequence?
Answer: 1.13 fold enrichment (6-mer frequency, TF over GST control)

Question: And the binding signal (GABPA)?
Answer: 1.15 fold enrichment (6-mer frequency, TF over GST control)

Question: What about the binding signal (ERG) of the same sequence?
Answer: 1.15 fold enrichment (6-mer frequency, TF over GST control)

Question: What about the binding signal (ELF1) of the same sequence?
Answer: 1.17 fold enrichment (6-mer frequency, TF over GST control)

Question: And the binding signal (EHF)?
Answer: 1.13 fold enrichment (6-mer frequency, TF over GST control)

Question: And the binding signal (SPI1)?
Answer: 1.15 fold enrichment (6-mer frequency, TF over GST control)

Question: And the binding signal (SPIB)?
Answer: 1.14 fold enrichment (6-mer frequency, TF over GST control)

Question: What about the binding signal (ELK3) of the same sequence?
Answer: 1.19 fold enrichment (6-mer frequency, TF over GST control)

Question: What about the binding signal (FEV) of the same sequence?
Answer: 1.13 fold enrichment (6-mer frequency, TF over GST control)

Question: And the binding signal (ETV5)?
Answer: 1.14 fold enrichment (6-mer frequency, TF over GST control)

Question: What about the binding signal (HSF1) of the same sequence?
Answer: 1.65 fold enrichment (6-mer frequency, TF over GST control)

Question: And the binding signal (SPIC)?
Answer: 1.14 fold enrichment (6-mer frequency, TF over GST control)

Question: And the binding signal (ELF4)?
Answer: 1.18 fold enrichment (6-mer frequency, TF over GST control)

Question: What about the binding signal (ELK4) of the same sequence?
Answer: 1.28 fold enrichment (6-mer frequency, TF over GST control)

Question: And the binding signal (ETV2)?
Answer: 1.23 fold enrichment (6-mer frequency, TF over GST control)

Question: What about the binding signal (ELF3) of the same sequence?
Answer: 1.22 fold enrichment (6-mer frequency, TF over GST control)

Question: And the binding signal (CRX)?
Answer: 2.34 fold enrichment (6-mer frequency, TF over GST control)

Question: And the binding signal (ETV1)?
Answer: 1.23 fold enrichment (6-mer frequency, TF over GST control)
